Measurements reported in PubChem BioAssay (Tox21).
Results filed as inconclusive are left out. Entries that show only a call come without a potency. Calls of active or inactive are those of the source. Unless noted, calls come from the whole dose curve; as a rule, active = well fitted curve in the direction sought with a large enough effect in the repeat runs; inconclusive = weak or mixed curves; inactive = no such curve, though single readings can be large; an effect the other way counts as inactive or inconclusive.

Legend:
[1] = qHTS assay to identify aromatase inhibitors - cell viability counter screen (AID 743084);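 note: cells stimulated with testosterone during compound exposure; nearly all actives have a fitted effect of over 55% in size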
[2] = biological target: Aryl hydrocarbon receptor (Homo sapiens) (UniProt P35869); assay: qHTS assay to identify small molecule that activate the aryl hydrocarbon receptor (AhR) signaling pathway (AID 743085); note: nearly all actives have a fitted effect of over 15% in size; note: potency is the fitted concentration of half-maximal effect;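 for activation: HG2L7.5c1 human HepG2 liver cells with stably integrated DRE-driven firefly reporter; series mostly up to about 70 µM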
Aryl hydrocarbon receptor (Homo sapiens), sequence (P35869 whole entry, looked up): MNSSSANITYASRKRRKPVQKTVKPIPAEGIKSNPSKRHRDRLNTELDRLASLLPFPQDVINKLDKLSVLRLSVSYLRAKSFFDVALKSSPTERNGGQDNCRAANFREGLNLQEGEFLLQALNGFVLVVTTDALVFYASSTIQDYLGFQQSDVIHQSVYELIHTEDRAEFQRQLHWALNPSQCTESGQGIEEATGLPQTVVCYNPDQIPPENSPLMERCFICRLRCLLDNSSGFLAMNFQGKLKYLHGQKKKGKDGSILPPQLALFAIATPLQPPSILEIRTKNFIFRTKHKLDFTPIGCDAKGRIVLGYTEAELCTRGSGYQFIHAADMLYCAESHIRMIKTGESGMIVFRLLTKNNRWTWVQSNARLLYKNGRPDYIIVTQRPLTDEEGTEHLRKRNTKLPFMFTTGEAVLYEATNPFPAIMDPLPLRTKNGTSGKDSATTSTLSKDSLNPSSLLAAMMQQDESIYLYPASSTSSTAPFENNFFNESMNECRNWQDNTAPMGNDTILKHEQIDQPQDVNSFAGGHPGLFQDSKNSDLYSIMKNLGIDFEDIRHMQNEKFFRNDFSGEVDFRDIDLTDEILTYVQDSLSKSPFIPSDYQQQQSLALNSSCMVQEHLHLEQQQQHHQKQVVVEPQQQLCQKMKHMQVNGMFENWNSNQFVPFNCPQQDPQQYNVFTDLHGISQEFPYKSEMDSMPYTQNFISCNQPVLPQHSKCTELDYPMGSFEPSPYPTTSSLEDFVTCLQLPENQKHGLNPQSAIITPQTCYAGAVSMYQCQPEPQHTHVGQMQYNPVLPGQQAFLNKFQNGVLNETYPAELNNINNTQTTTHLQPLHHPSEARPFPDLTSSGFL
In short: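 Luminescence (ONE-Glo) from a dioxin-responsive-element luciferase reporter in HG2L7.5c1 HepG2 cells after 24 hr compound exposure at 37C; viability measured by CellTiter-Fluor fluorescence beforehand.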

[3] = qHTS assay to identify small molecule that activate the aryl hydrocarbon receptor (AhR) signaling pathway - cell viability counter screen (AID 743086);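 note: HepG2 liver cells carrying the AhR DRE luciferase reporter; series mostly up to about 70 µM; nearly all actives have a fitted effect of over 45% in size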
In short: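 HepG2-AhR-luc (HG2L7.5c1) cells, 4000/well, treated 24 h at 37 C with compound; viability measured as CellTiter-Fluor fluorescence after 30 min in the same wells as the luciferase read.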

[4] = qHTS assay for small molecule agonists of the antioxidant response element (ARE) signaling pathway (AID 743202; active = well fitted activation curve with a large enough effect in the signal ratio in the repeat runs, not every such curve was filed as active; the % refers to the signal ratio)
In short: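 HepG2 ARE-bla cells; 16 h treatment at 37 C; FRET-based beta-lactamase fluorescence read after 2 h substrate incubation at room temperature.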

[5] = qHTS assay for small molecule agonists of the antioxidant response element (ARE) signaling pathway - cell viability counter screen (AID 743203; calls by dose curve; note: nearly all actives have a fitted effect of over 55% in size)
In short: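 Measured in the same wells as the beta-lactamase ARE reporter, this read-out is CellTiter-Glo luminescence from HepG2 ARE-bla cells given compounds for 16 hrs.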

[6] = qHTS assay for small molecule activators of the heat shock response signaling pathway - cell viability counter screen (AID 743209); note: nearly all actives have a fitted effect of over 50% in size
In short: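 Same-well multiplex: after 2.5 h room-temperature incubation with LiveBLAzer B/G substrate and fluorescence reading, CellTiter-Glo reagent was added to HSE-bla HeLa cells that had received compound for 5 h at 37 C; luminescence read after 30 min.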

[7] = qHTS assay for small molecule activators of the heat shock response signaling pathway (AID 743210; active = well fitted activation curve with a large enough effect in the signal ratio in the repeat runs, with a control signal flat, not every such curve was filed as active; the % refers to the signal ratio;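 note: HeLa cells with beta-lactamase reporter driven by heat shock elements; series mostly up to about 63 µM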)
In short: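 Following overnight attachment, HSE-bla HeLa cells received test compounds for 5 h at 37 C; beta-lactamase activity was then detected via FRET substrate fluorescence.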

[8] = qHTS assay to identify small molecule antagonists of the peroxisome proliferator-activated receptor gamma (PPARg) signaling pathway - cell viability counter screen (AID 743194); note: nearly all actives have a fitted effect of over 55% in size
In short: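 Cytotoxicity counter screen in PPARg-bla HEK293H cells, same wells as reporter assay. Compounds plus 50 nM rosiglitazone (final) for 17 h at 37 C, then viability read by CellTiter-Glo luminescence.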

[9] = biological target: Peroxisome proliferator-activated receptor gamma (Homo sapiens) (UniProt P37231); assay: qHTS assay to identify small molecule antagonists of the peroxisome proliferator-activated receptor gamma (PPARg) signaling pathway (AID 743191; calls by dose curve; note: series mostly up to about 63 µM; nearly all actives have a fitted effect of over 30% in size)
Peroxisome proliferator-activated receptor gamma (Homo sapiens), sequence (P37231 whole entry, looked up): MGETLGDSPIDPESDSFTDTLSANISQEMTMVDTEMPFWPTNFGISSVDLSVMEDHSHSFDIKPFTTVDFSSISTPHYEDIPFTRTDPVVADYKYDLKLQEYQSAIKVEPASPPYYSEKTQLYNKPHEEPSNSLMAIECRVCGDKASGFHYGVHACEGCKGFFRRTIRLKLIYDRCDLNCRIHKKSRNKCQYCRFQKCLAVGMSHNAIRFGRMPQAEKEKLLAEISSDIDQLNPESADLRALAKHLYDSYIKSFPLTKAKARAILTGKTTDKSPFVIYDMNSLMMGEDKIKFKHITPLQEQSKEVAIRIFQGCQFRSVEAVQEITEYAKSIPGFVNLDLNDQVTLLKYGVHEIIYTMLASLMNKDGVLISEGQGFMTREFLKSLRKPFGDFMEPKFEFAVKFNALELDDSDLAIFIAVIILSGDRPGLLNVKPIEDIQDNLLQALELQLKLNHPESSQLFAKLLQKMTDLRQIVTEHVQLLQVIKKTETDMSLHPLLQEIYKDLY
In short: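 GeneBLAzer PPARg UAS-bla HEK293H cells, 5 h post-plating, exposed to compounds 17 h at 37C. LiveBLAzer B/G FRET substrate added for 1 h at room temperature; beta-lactamase reporter read by fluorescence intensity.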

[10] = biological target: Peroxisome proliferator-activated receptor gamma (Homo sapiens) (UniProt P37231); assay: qHTS assay to identify small molecule agonists of the peroxisome proliferator-activated receptor gamma (PPARg) signaling pathway (AID 743094; active = well fitted activation curve with a large enough effect in the signal ratio in the repeat runs, not every such curve was filed as active; the % refers to the signal ratio)
In short: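 Cell-based bla reporter, HEK293H background, PPARg-driven UAS. Pre-incubation 5 h, 37C, 5% CO2. Compound 17 h, 37C. Substrate 1 h RT; fluorescence.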

Row | Structure (SMILES) | Potency [1] | Potency [2] | Potency [3] | Potency [4] | Potency [5] | outcome [6] | outcome [7] | Potency [8] | Potency [9] | Potency [10]
1 | CCCCCCCCCCCCCCCCN | inactive | inactive | inactive | inactive | inactive | inactive | inactive | – | – | –
2 | O=C(O)CCc1nc2ccccc2[nH]1 | inactive | inactive | inactive | inactive | inactive | inactive | inactive | inactive | – | –
3 | O=S(=O)(O)c1cc(Cl)c(Cl)cc1Cl | inactive | inactive | inactive | – | inactive | inactive | inactive | inactive | inactive | –
4 | CCOC(C)OCC | inactive | inactive | inactive | – | inactive | inactive | – | inactive | – | –
5 | COC(=O)C(C)(C)C | inactive | inactive | inactive | inactive | inactive | inactive | inactive | inactive | inactive | –
6 | CCC1=C(C)CN(C(=O)NCCc2ccc(S(=O)(=O)NC(=O)NC3CCC(C)CC3)cc2)C1=O (stereo unspecified) | inactive | inactive | inactive | – | inactive | inactive | inactive | inactive | – | –
7 | C=C[Si](OCC)(OCC)OCC | inactive | inactive | inactive | inactive | inactive | inactive | inactive | inactive | – | –
8 | CC1(C)[C@@H]2CC[C@]3(C2)[C@@H]1C(=O)CCC3(C)C | inactive | inactive | inactive | inactive | inactive | inactive | inactive | inactive | – | –
9 | CCC(C)CCCC(C)(C)O (stereo unspecified) | inactive | inactive | inactive | inactive | inactive | inactive | inactive | inactive | inactive | –
10 | CC(C)(Cc1c[nH]c2ccccc12)NCC(O)COc1ccccc1C#N (stereo unspecified) | inactive | 29.8 µM (active) | – | – | – | inactive | inactive | inactive | – | –
11 | O=C1c2ccccc2C(=O)C1c1ccc2ccccc2n1 | inactive | – | inactive | – | inactive | inactive | inactive | inactive | inactive | inactive
12 | CCOc1ccc2c(c1)C(C)CC(C)(C)N2 (stereo unspecified) | inactive | – | inactive | inactive | – | inactive | inactive | inactive | inactive | inactive
